The source of these data is PubChem BioAssay AID1259313 (Sanford-Burnham Center for Chemical Genomics, 2017).

Hit rate of the full screen: of about 340,000 compounds, about 8,500 (2.5%) were called active. Many of the other results were omitted from the sample, so actives are more common in it than they were. Unmarked numbers belong to inactive results.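 How the source made its calls: active means melting temperature shift of at least 10% of the positive control shift, at one fixed dose; inactive means the rest.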

For the test, the system named is Glutamate receptor ionotropic, NMDA 3A (GRIN3A) ligand-binding domain. Kind of test: NR3A LBD thermal stabilization by compounds – biophysical, differential scanning fluorimetry, uHTS, primary screen (AID 1259313). Particulars: at 25 µM, stronger effect = higher value, 0% = protein alone, 100% = glycine-bound protein. On the technique in general: DSF heats the sample and reads unfolding from a dye or from intrinsic fluorescence.
`CSc1nc(N(C)NC(=O)c2cccc(C)c2)c2ccccc2n1`: the Tm shift relative to glycine control was 3.17%.
The result for `CCOc1cc(CNn2c(C)nnc2SCC(=O)NC(C)(C)C)ccc1OCC(=O)NC(C)(C)C` reads -4.76%; that for `COc1ccc(CCNC(=O)CCNS(=O)(=O)c2cc(Br)cnc2N)cc1OC`, 11% (active).
The result for `CN1CCN(C(=O)c2ccc(NS(=O)(=O)c3ccccc3)cc2)CC1` reads -0.09%; that for `CC[C@]1(C(=O)OC)[C@H]2C(=O)N(Cc3ccccc3)C(=O)[C@H]2[C@H]2CN=C(SCc3ccccc3)N21`, -1.15%; that for `O=C(NCc1cccs1)c1cc(-c2ccccn2)nc2ccc(Br)cc12`, -0.39%.
In the case of `O=[N+]([O-])c1ccc(COc2ccccc2CN2CCOCC2)cc1`, the Tm shift relative to glycine control was -1.9%.
The result for `O=c1[nH]cnc(O)c1C(c1ccc(F)cc1)c1c(O)nc[nH]c1=O` reads 0.87%; that for `O=C(O)CC(Cc1ccccc1)C(=O)Nc1ccc([N+](=O)[O-])cc1` (stereo not drawn), -4.38%.
For `COCCOC(=O)C1=C(C)N=c2s/c(=C\c3cccs3)c(=O)n2C1c1cccs1` (stereo not drawn) the value was -1.71%; for `CCOc1ccc(CN2CCN(CCCc3ccccc3)C(CCO)C2)cc1` (stereo not drawn), 0.91%; for `COc1cc(/C=C2/C(=O)ON=C2C)ccc1OCc1cccc(F)c1`, -26.4%.
The result for `CCCCN(C(=O)c1nn(C)c(=O)c2ccccc12)c1c(N)n(CCC)c(=O)[nH]c1=O` reads 0.36%; that for `COc1ccc(Cl)cc1NS(=O)(=O)c1cccc(C(=O)NC2CCC(O)CC2)c1` (stereo not drawn), 0.97%.
For the compound `O=C(NN1C(=O)C2C3C=CC(O3)C2C1=O)c1ccccc1` (stereo not drawn), the Tm shift relative to glycine control was -2.22%.
For `Cc1ccc(C)c(S(=O)(=O)N2CCN(CC(=O)Nc3ccc([N+](=O)[O-])cc3)CC2)c1` the value was -7.08%; for `COC(=O)c1cccc(-n2[nH]nnc2=S)c1`, -0.34%.
For `O=C(C1CC1)N1CCN=C1SCc1ccc(Cl)cc1` the value was 11.7% (active); for `COc1ccc(F)cc1S(=O)(=O)NCC(c1ccc2c(c1)OCO2)N1CCN(C)CC1` (stereo not drawn), -1.98%; for `N#Cc1ccccc1NC(=O)c1ccc2c(c1)OCO2`, -0.66%.
Regarding `COc1ccc2[nH]c3c(C)c4cc[n+](C)cc4c(C)c3c2c1`, the Tm shift relative to glycine control is -0.08%.
For `CC(=O)NCc1ccc(-c2csc(NC(=O)CCCc3nc4ccccc4c(=O)[nH]3)n2)cc1` the value was -1.27%; for `Cc1cccc(N2C(=O)c3ccc(C(=O)Nc4cccc(C(=O)O)c4)cc3C2=O)c1`, 11.6% (active); for `COCc1nc2ccccc2n1Cc1ccccc1Br`, -1.6%.
For `Cc1ccc(C)c(NC(=O)COC(=O)Cn2c(C)csc2=O)c1` the value was 3.33%; for `CCCC(=O)Nc1ccc(C(=O)N/N=C/c2ccc[nH]2)cc1`, 0.18%; for `O=C(COC(=O)c1ccc(F)cc1)NCC1COc2ccccc2O1` (stereo not drawn), 0.36%.
With `C#CCOCCOCCOCCNc1nc(N2CCN(C(=O)[C@H](CCC(=O)O)n3cc(CN)nn3)CC2)nc(N2CCN(C(=O)[C@H](CCC(=O)O)n3cc(CN)nn3)CC2)n1`, the Tm shift relative to glycine control is 1.02%.
The result for `CCc1cccc2c3c([nH]c12)C(CC)(CC(=O)O)OCC3` (stereo not drawn) reads 14.4% (active); that for `C=CCNC(=O)C1CC2c3ccccc3C1c1ccccc12` (stereo not drawn), 1.25%.
For `O=C(Nc1ccccc1)c1ccccc1NC(=O)C(F)(F)F` the value was -1.92%.
For the compound `Cc1cccc(C)c1NC(=O)CSc1nc2c([nH]1)c(=O)n(C)c(=O)n2C`, the Tm shift relative to glycine control was -0.47%.
For `CC1CCN(C(=O)COC(=O)CCC(=O)c2cccs2)CC1` the value was 0.85%.
The result for `O=C(N/N=C/c1ccccn1)c1ccc(S(=O)(=O)N2CCCCCC2)cc1` reads -1.75%; that for `O=C(c1ccc(-n2cnnn2)cc1)N1CCN(C(c2ccccc2)c2ccccc2)CC1`, -0.38%; that for `Clc1cc(-c2ccc(/C=N/n3cnnc3)o2)ccc1Br`, -26.7%.
The result for `CCCCc1cc(=O)oc2cc(C)cc(OCc3nn[nH]n3)c12` reads 14.2% (active); that for `COCCNC(=S)N/N=C/c1c(C)[nH]c2ccccc12`, -4.38%.
For `CNC(=O)c1[nH]cnc1C(=O)N[C@@H](CC(C)C)C(=O)OCc1ccccc1`, the Tm shift relative to glycine control was -3.33%.
For `O=C(O)c1cc(S(=O)(=O)N2CCCCCC2)c(Cl)cc1Cl` the value was 0.9%.
For `NC(=S)Nc1c(Cl)cccc1Cl` the value was 2.25%; for `CCOC(=O)CNc1nc(Cl)nc(Nc2ccc(OC)cc2OC)n1`, 13.1% (active); for `COc1cc2c(cc1OC)C(C(=O)Nc1cc(C)c(OC)c(C)c1)CC(=O)N2` (stereo not drawn), 0.68%.
The result for `CCn1c(SCc2ccccc2)nc2cc(OC)c(OC)cc2c1=O` reads -6.11%; that for `Cc1ccc(C)c(NC(=S)NNC(=S)Nc2ccc(C(C)C)cc2)c1`, 12.8% (active).
Turning to `Cc1cc(N=Nc2ccc3ccccc3c2)ccc1O`, the Tm shift relative to glycine control is 28.8% (active).
For `COc1cccc(CC2(CO)CCCN(CC3=Cc4cc(OC)ccc4OC3)C2)c1` (stereo not drawn) the value was -4.46%.
For `CCOc1ccc(Cn2nnc(C(=O)Nc3ccc(OC)cc3OC)c2N)cc1` the value was 2.21%.
The result for `CCOc1[nH]n(-c2ccc(Cl)cc2)c(=O)c1C=Nc1ccc(O)cc1` reads 5.05%; that for `C#CCOCCOCCOCCNc1nc(N2CCN(C(=O)[C@H](CCCCN)n3cc(CCC(=O)O)nn3)CC2)nc(N2CCN(C(=O)[C@H](CCCCN)n3cc(CC(C)O)nn3)CC2)n1` (stereo partly drawn), 1.78%.
Take `CCN([C@H](CO)C(C)C)S(=O)(=O)c1ccccc1Br`: the Tm shift relative to glycine control was -1.23%.
In the case of `COc1ccc([C@H]2[C@H](C(C)=O)N3N=Cc4ccccc4C3C23C(=O)OC(C)(C)OC3=O)cc1` (stereo partly drawn), the Tm shift relative to glycine control was 1.26%.
For `CSc1ccc(Cl)c(C(=O)OCC(=O)N2CC(C)OC(C)C2)c1` (stereo not drawn) the value was 1.12%; for `COc1ccc2oc(=O)cc(-c3cc4ccccc4o3)c2c1`, -4.08%; for `CCOc1cc(NS(=O)(=O)c2ccc(OC)cc2)c(OCC)cc1NC(C)=O`, 1.23%.
Regarding `COc1ccc(-c2nn(-c3ccccc3)cc2C(=O)Nc2nccs2)cc1OC`, the Tm shift relative to glycine control was -1.92%.
For `Cc1nn(-c2ccccc2)c2c1C(c1ccc(F)cc1)C(C#N)=C(N)O2` (stereo not drawn) the value was -4.31%.
The result for `O=C(CCNC(=O)c1ccc(Br)cc1)Nc1cccc(S(=O)(=O)N2CCCCC2)c1` reads -8.95%; that for `COc1ccc2[nH]cc(/C=C(/C#N)S(=O)(=O)c3ccccc3)c2c1`, 13.2% (active).
The result for `COc1ccc(C(CNC(=O)c2cccc(S(=O)(=O)Nc3ccccc3Cl)c2)N2CCOCC2)cc1` (stereo not drawn) reads 15.6% (active); that for `COC(=O)c1cc(NS(=O)(=O)c2ccc3c(c2)c(=O)n(C)c(=O)n3C)cc(C(=O)OC)c1`, -17.2%; that for `CCN(CC)C(=O)CSC(Nc1cccc(F)c1)=C(C#N)C#N`, 11.7% (active).
For `COC1=CCC2([N+](=O)[O-])CN(CC(=O)O)CC1([N+](=O)[O-])C2` (stereo not drawn), the Tm shift relative to glycine control was -3.94%.
In the case of `COc1cccc(CNS(=O)(=O)c2ccc3c(c2)N(C(C)=O)CCS3)c1`, the Tm shift relative to glycine control is 11.5% (active).
The result for `CC1(C)C=Cc2c(ccc3c2OC[C@@H](c2ccc(O)cc2O)C3)O1` reads 8.09%.
For `COc1cc(/C=C2\SC(=O)NC2=O)ccc1OCc1ccc(Cl)nc1`, the Tm shift relative to glycine control is 25.9% (active).
The result for `O=C(Nc1ccc(Cl)cc1)C1c2cccc[n+]2CC(=O)N1Cc1ccc2c(c1)OCO2` (stereo not drawn) reads 0.68%; that for `Oc1c(Br)cc(/C=N/NC(=S)NCC2CCCO2)cc1Br` (stereo not drawn), 1.71%.
Turning to `CC(=O)c1c(C)[nH]c(C(=O)OCC(=O)Nc2sc3c(c2C#N)CCCC3)c1C`, the Tm shift relative to glycine control is 4.13%.
For `COc1ccccc1CNC(=O)c1cc(=O)c2ccccc2o1` the value was -2.39%; for `C#CCOCCOCCOCCNc1nc(N2CCN(C(=O)CCCCCCCCCCNC(=O)Cn3cc(CCCCCN)nn3)CC2)nc(N2CCN(C(=O)CCCCCCCCCCNC(=O)[C@H](CO)n3cc(CCCSC)nn3)CC2)n1`, 14.2% (active); for `Cc1ccc(NC(=O)Cc2nc(COC(=O)C(C)NS(=O)(=O)c3ccc(C)cc3)cs2)cc1` (stereo not drawn), -1.68%.
As for `CCOc1ccc(N=C2SC(C(=O)O)CC(=O)N2C)cc1` (stereo not drawn), the Tm shift relative to glycine control is 1.77%.
The result for `N/C(=N\c1nc2ccccc2o1)NC(=O)C(Cc1ccccc1)N1C(=O)c2ccccc2C1=O` (stereo not drawn) reads -1.81%; that for `O=C1OCCN1C(=O)[C@H]1[C@H](c2ccc(F)cc2)C(c2ccccc2)=NN1c1ccc(Br)cc1`, 16% (active); that for `CCCCCN(C(=O)NC(=O)Nc1ccccc1C)S(C)(=O)=O`, -1.26%.
For `Cc1ccc(C2=NN(C)c3nc4ccccc4n3C2)cc1` the value was -0.88%; for `COc1ccc(CN(C)Cc2nc3cc(OC)c(OC)cc3c(=O)[nH]2)c(OC)c1`, -1.12%; for `COc1ccc(NC(=O)c2oc3ccc(S(=O)(=O)N4CCOCC4)cc3c2C)cc1`, 14.9% (active).
For `O=C(COc1ncnc2c(Cl)cc(Cl)cc12)N1CCN(S(=O)(=O)c2ccccc2)CC1` the value was -7.02%; for `Cc1ccc(C(=O)NNC(=O)c2ccncc2)cc1S(=O)(=O)N1CCCCC1`, -0.93%; for `Cc1ccc(Cc2cncc(O)c2)cc1S(=O)(=O)O`, 0.09%.
`COc1cc(C(=O)Nn2c(O)c(C3=c4ccccc4=NC3=O)sc2=S)ccc1O`: the Tm shift relative to glycine control is 11.1% (active).
The result for `CSCCC(NS(=O)(=O)c1ccc(C)cc1)C(=O)N(C)CC(=O)Nc1ccccc1Br` (stereo not drawn) reads 0.34%; that for `COCC(C)OC(=O)c1c(N)n(CCCN2CCOCC2)c2nc3ccccc3nc12` (stereo not drawn), -0.69%; that for `NS(=O)(=O)c1ccc(NC(=S)NC(=O)c2cccc(Br)c2)cc1`, -9.81%.
As for `O=C(NC(Cc1c[nH]c2ccccc12)C(=O)N/N=C/c1ccc(Br)cc1)c1cccs1` (stereo not drawn), the Tm shift relative to glycine control was 19.7% (active).
For `COc1ccc(S(=O)(=O)NCC(c2ccco2)N2CCOCC2)cc1` (stereo not drawn) the value was 0.48%.
For `CSc1ccc(/C=N\NC(=O)CC(=O)NC(C)C)cc1`, the Tm shift relative to glycine control was -7.31%.
For `CC1=NN(c2ccc(Cl)c(C(=O)O)c2)C(=O)/C1=C/c1ccc(-c2ccccc2[N+](=O)[O-])o1` the value was 31.1% (active); for `COc1ccccc1C(=O)NC(=O)COC(=O)C1CC1`, -1.81%; for `COc1ccc(C(=O)N2CCC(C(=O)Nc3cccc(C)c3)CC2)cc1OC`, -0.09%.
The result for `COc1cc(OC)cc(C(=O)Nc2ncc3c(n2)CC(C)(C)CC3=O)c1` reads -0.38%.
